Structures can show the parent of a compound that is named as a salt.

The experiment concerns Vero E6 infected with SARS-CoV-2. Description: morphology score (similarity to uninfected cells); higher = more like uninfected cells. The following applies: 24 h.
In turn, `CC1=CC(=C(c2ccc(N)cc2)c2ccc(N)cc2)C=CC1=N` [basic-fuchsin] (0.833333 µM) gave a morphology score of 0.163.

`CCCCC1CCC(c2nc(-c3ccncc3)no2)CC1` (stereo not drawn) (10 µM): the morphology score is -0.00672.

Turning to `CC(C)(CO)CCCCCCC(C)(C)CO` [gemcadiol] (10 µM), the morphology score worked out at 0.124.

On to `CC(C)C(=O)Oc1ccc(CO)cc1[C@H](CCN(C(C)C)C(C)C)c1ccccc1` [fesoterodine] (10 µM), for which the morphology score is 0.096.

Regarding `O=C(c1cn(Cc2cncn2Cc2ccc(Br)cc2)cc1-c1cccc2ccccc12)N1CCOCC1` (0.833333 µM), the morphology score was 0.342.

In turn, `CC1(C)S[C@@H]2[C@H](NC(=O)[C@H](C(=O)O)c3ccsc3)C(=O)N2[C@H]1C(=O)O` [ticarcillin] (10 µM) came in with a morphology score of -0.0272.

`CCOC(=O)c1ccc(N(C)c2csc(-c3ccccc3)n2)cc1` [neuropathiazol] (10 µM): the morphology score was -0.0531.

Turning to `CCc1cc(C(N)=S)ccn1` [ethionamide] (10 µM), the morphology score worked out at 0.155.

Compound `Cc1nnc(-c2ccc3occ(-c4ccc([S+](C)[O-])cc4)c3c2)o1` (stereo not drawn) (10 µM) gave a morphology score of -0.00242.

In the case of `CC(C)=CCC/C(C)=C/CC/C(C)=C/CCC(=O)OC/C=C(\C)CCC=C(C)C` [geranyl-farnesylacetate] (10 µM), the morphology score was -0.0168.

Consider `COCCCOc1cc(C[C@@H](C[C@H](N)[C@@H](O)C[C@H](C(=O)NCC(C)(C)C(N)=O)C(C)C)C(C)C)ccc1OC` [aliskiren-hemifumarate] (10 µM), for which the morphology score is -0.0367.

Compound `Cn1c(N2CCCCS2(=O)=O)nc(C(=O)NCc2ccc(F)cc2)c(O)c1=O` (10 µM) came in with a morphology score of 0.046.

In the case of `CCOC(=O)C(=O)Nc1cccc(OC)c1C(N)=O` (10 µM), the morphology score was -0.179.

Regarding `CC(C)C[C@H](CN)CC(=O)O` (10 µM), the morphology score is -0.0821.

Turning to `O=C(NC1CCNCC1)c1n[nH]cc1NC(=O)c1c(Cl)cccc1Cl` (10 µM), the morphology score is -0.285.

Compound `Cc1cc(-c2nc(C(=O)Nc3cn(C4CCOCC4)nc3C(N)=O)co2)ccn1` (10 µM) displayed a morphology score of -0.166.

Compound `CO/N=C(\C(=O)N[C@@H]1C(=O)N2C(C(=O)O)=C(Cn3ccc(=N)n3CCO)CS[C@H]12)c1csc(N)n1` [Cefoselis sulfate] (10 µM) displayed a morphology score of 0.115.

Compound `CC[C@@H](CO)NCCN[C@@H](CC)CO` [ethambutol] (10 µM) came in with a morphology score of -0.117.

The compound `Cc1ccc(-c2ncn(-c3ccc(Nc4nccc(-c5cccc(N6CCOCC6)c5)n4)cc3)n2)cn1` (10 µM) gave a morphology score of -0.292.

`CCS(=O)(=O)c1cccc(-c2cc(C(=O)NC3CCN(C)CC3)c(C)c3[nH]c4ncc(C)cc4c23)c1` (0.833333 µM): the morphology score was 0.14.

The compound `CC(C)C(=O)OC[C@@]1(N=[N+]=[N-])O[C@@H](n2ccc(N)nc2=O)[C@H](OC(=O)C(C)C)[C@@H]1OC(=O)C(C)C` [balapiravir] (10 µM) registered a morphology score of 0.0882.

The compound `C=CC[N@@+]12CC[C@@]34c5ccccc5N5/C=C6/[C@H]7C[C@H]8[C@@]9(CC[N@@+]8(CC=C)C/C7=C/CO)c7ccccc7N(/C=C(/[C@@H](C[C@@H]31)/C(=C\CO)C2)[C@H]54)[C@@H]69` [alcuronium] (10 µM) displayed a morphology score of -0.108.

As for `COc1ccc(-c2ccc3c(N4CCOCC4)nc(N4C[C@@H](C)O[C@@H](C)C4)nc3n2)cc1CO` (0.833333 µM), the morphology score was found to be 0.12.

In the case of `O=C(O)c1ccc2cc(-c3ccc(O)c(C45CC6CC(CC(C6)C4)C5)c3)ccc2c1` (0.833333 µM), the morphology score was found to be 0.226.

`COC(=O)C1=C(C)NC(C)=C([N+](=O)[O-])[C@@H]1c1ccccc1C(F)(F)F` (racemic) (10 µM) yielded a morphology score of 0.192.

Regarding `CN1C(=O)OC(C)(C)C1=O` [trimethadione] (10 µM), the morphology score was 0.1.

Consider `COc1cc(OC)c(NC(=O)Nc2cc(C)on2)cc1Cl` (10 µM), for which the morphology score was found to be 0.268.

`CC(C)c1cc(C(C)C)c(CC(=O)NS(=O)(=O)Oc2c(C(C)C)cccc2C(C)C)c(C(C)C)c1` [avasimibe] (10 µM) yielded a morphology score of 0.0222.

`Nc1nc(=O)c2sc(=O)n([C@@H]3O[C@H](CO)[C@@H](O)[C@H]3O)c2[nH]1` (10 µM) yielded a morphology score of 0.013.

On to `COc1ccc(-c2coc3cc(O)ccc3c2=O)cc1` [formononetin] (10 µM), for which the morphology score stood at 0.158.

Compound `CC(Cc1cccc(C(F)(F)F)c1)NCCOC(=O)c1ccccc1` (stereo not drawn) [benfluorex] (10 µM) returned a morphology score of 0.0298.

The compound `CN(C)CCCn1cc(C2=C(c3c[nH]c4ccccc34)C(=O)NC2=O)c2ccccc21` (0.833333 µM) registered a morphology score of -0.0102.

In turn, `Cc1cc(C)c(S(=O)(=O)Nc2cccc(C(F)(F)F)c2)c(C)c1` (10 µM) yielded a morphology score of 0.152.

For the origin of these results see the supplement of paper PMC13380429.
